The results in this text go back to PubChem BioAssay.

A short description of assay [1]: anti-His antibody binders, primary screen, artefact control for SMM control protein annotation, biochemical, small-molecule microarray, 635 nm fluorescence (AID 1128).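 Note: score merges feature fluorescence with signal-to-noise for each printed compound spot.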 Particulars: anti-His Alexa647 antibody binding, higher = more signal.
In assay [2] the test system is Human papillomavirus type 1a E7 protein (residues 1-88). Put plainly: HPV1a E7 small-molecule binders, primary screen, biochemical, small-molecule microarray, residues 1-88, 635 nm (AID 1129). The conditions noted are these: small-molecule microarray binding, fluorescence 635 nm; higher = more signal.
For assay [3], the target named is Focal adhesion kinase 1 (Homo sapiens) (UniProt Q05397). In words: small-molecule microarray binders of FAK, primary screen, biochemical, 635/667 nm fluorescence, BSA, DTT (AID 1130).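 Note: composite of spot emission at 667 nm and signal to noise over triplicate slides.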 Particulars: PTK2 binding, 635 nm fluorescence, higher = more signal.
Assay [4] deals with Fibrinogen (Alexa647-labelled). Put plainly: fibrinogen binders on compound microarrays, profiling panel, artefact control for SMM control-protein annotation, biochemical, small-molecule microarray, 635/667 nm fluorescence (AID 1131).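 Note: z-score merges 667 nm fluorescence with per-spot signal-to-noise over triplicate slides.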 The conditions noted are these: fibrinogen-A647 binding fluorescence, higher = more signal.
The target of assay [5] is Follistatin (Homo sapiens) (UniProt P19883). Put plainly: follistatin binders on small-molecule microarrays, primary screen, biochemical, small-molecule microarray, 635/667 nm fluorescence (AID 1132). Particulars: FST binding, 635 nm fluorescence, higher = more signal.
The target in assay [6] is Fibroblast growth factor 2 (Homo sapiens) (UniProt P09038). Put plainly: FGF2 binders on small-molecule microarrays, primary screen, biochemical, small-molecule microarray, 635/667 nm fluorescence (AID 1133). The conditions noted are these: small-molecule microarray binding, FGF2, fluorescence 635/667; higher = more signal.
Assay [7] is described as follows: mitochondrial membrane potential change in A549 cells, profiling panel, cell-based, JC-1 fluorescence, basal, 24 h, 100 nL (AID 1138).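 Note: A549 lung adenocarcinoma cells under basal conditions with no added stimulus; test concentration not given here.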 Particulars: higher = more signal.
The next assay concerns Lefty1. Put plainly: Lefty1 binders on small-molecule microarrays, primary screen, biochemical, small-molecule microarray, 635/667 nm fluorescence (AID 1139). The conditions noted are these: small-molecule microarray binding, fluorescence 635/667; higher = more signal.
Assay [8] relates to wheat germ agglutinin (Triticum aestivum), Alexa647-labelled. In words: wheat germ agglutinin binders on compound microarrays, profiling panel, artefact control for SMM control-protein annotation, biochemical, small-molecule microarray, 635/667 nm fluorescence (AID 1140).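 Note: score merges 667 nm feature emission with signal to noise over triplicate slides.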 The conditions noted are these: WGA-A647 binding, 635 nm fluorescence, higher = more signal.
In assay [9] the target is Luciferin 4-monooxygenase (Photinus pyralis) (UniProt P08659). In words: firefly luciferase enzyme inhibitors, primary screen, biochemical, luminescence, purified enzyme, 2006 set (AID 1141).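 Note: cell-free assay with purified firefly luciferase at 100 ng per well in PBS; test concentration not given here.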 Particulars: SteadyGlo luminescence, 30 min, higher = more signal, called active from +8 up or from −8 down.
Assay [10] has as its system Wnt5a (protein binding on small-molecule microarray). In words: Wnt5a binders on small-molecule microarray, primary screen, biophysical, 635/667 nm fluorescence (AID 1142).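 Note: fluorescence read at 667 nm with signal to noise per printed feature.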 Particulars: 635 nm fluorescence, higher = more signal.
A short description of assay [11]: cell viability in Huh7 cells, primary screen, cytotoxicity control for HCV replication inhibitor project, CellTiter-Glo luminescence, basal, 48 h (AID 1143).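 Note: Huh7 hepatoma cells carrying a hepatitis C replication reporter with no stimulus; test concentration not given here.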 The conditions noted are these: Huh7 HCV replicon, higher = more signal, called active from +8 up or from −8 down.
The nature of assay [12]: P. aeruginosa biofilm formation inhibitors, primary screen, PAO1 strain, BacTiter-Glo luminescence, LB-PBS (AID 1144). Particulars: 12 h, higher = more signal.
Assay [13] can be described thus: CREB reporter modulators without forskolin, primary screen, cell-based, PC12, CRE-LacZ reporter, unstimulated (AID 1145). The conditions noted are these: no forskolin, luminescence, 4.5 h, higher = more signal, called active from +8 up or from −8 down.
Assay [14] can be described thus: CREB reporter modulators under forskolin, primary screen, cell-based, PC12, CRE-LacZ reporter, forskolin-stimulated (AID 1146).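 Note: PC12 cells with 6xCRE LacZ reporter stimulated by forskolin 10 µM; beta-galactosidase reporter signal reflecting CREB driven transcription.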 Particulars: luminescence, 4.5 h, higher = more signal, called active from +8 up or from −8 down.
Assay [15] has as its target Streptavidin (Streptomyces avidinii) (UniProt P22629). Put plainly: streptavidin binders on small-molecule microarray, primary screen, artefact control for SMM compound annotation, biophysical, 635/667 nm fluorescence (AID 1147).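 Note: signal reflects streptavidin binding to arrayed compounds as a control protein.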 Particulars: streptavidin binding, higher = more signal.
The nature of assay [16]: small-molecule binders of probe aInhba, primary screen, biochemical, small-molecule microarray, 635/667 nm fluorescence (AID 1148).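 Note: score merges 667nm spot fluorescence with signal-to-noise for antibody binding to printed compounds.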 Particulars: higher = more signal.
In assay [17] the target is Torsin-1A (Homo sapiens) (UniProt O14656). In words: torsin A binders from cell lysate, primary screen, small-molecule microarray, wild-type, 635/667 nm (AID 1149). Particulars: COS7 hTOR1A-WT lysate, 635 nm fluorescence, higher = more signal.
Assay [18] shares this target. Put plainly: small-molecule binders of mutant TOR1A in lysate, primary screen, cell lysate, small-molecule microarray, COS7 lysate, 635/667 nm fluorescence (AID 1150).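 Note: score pools 667 nm emission and signal to noise measuring lysate protein binding.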 The conditions noted are these: COS7 hTOR1A mutant lysate, 635 nm fluorescence, higher = more signal.
The subject of assay [19] is Sonic hedgehog protein (Shh). Put plainly: small-molecule binders of Shh protein, primary screen, biochemical, small-molecule microarray, 635/667 nm fluorescence (AID 1151).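 Note: Shh protein binding to compounds spotted on small-molecule microarray slides; score combines spot fluorescence intensity with signal-to-noise across triplicate slides.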 Particulars: small-molecule microarray binding, 635 nm fluorescence; higher = more signal.

Structures are written as SMILES. The source made the active and inactive calls. Unless noted, the rule behind the calls is not given here.

Sequence of Torsin-1A (Homo sapiens) (O14656 whole entry, looked up): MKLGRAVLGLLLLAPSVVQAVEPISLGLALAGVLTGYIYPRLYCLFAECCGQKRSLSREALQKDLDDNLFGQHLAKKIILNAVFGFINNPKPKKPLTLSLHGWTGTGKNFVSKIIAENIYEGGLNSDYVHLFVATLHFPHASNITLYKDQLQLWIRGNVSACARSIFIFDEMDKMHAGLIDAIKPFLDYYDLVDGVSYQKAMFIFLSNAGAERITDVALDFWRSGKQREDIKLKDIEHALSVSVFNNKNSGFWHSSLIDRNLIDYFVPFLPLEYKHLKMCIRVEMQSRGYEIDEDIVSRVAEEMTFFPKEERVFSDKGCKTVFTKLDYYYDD
Sequence of Luciferin 4-monooxygenase (Photinus pyralis) (P08659 whole entry, looked up): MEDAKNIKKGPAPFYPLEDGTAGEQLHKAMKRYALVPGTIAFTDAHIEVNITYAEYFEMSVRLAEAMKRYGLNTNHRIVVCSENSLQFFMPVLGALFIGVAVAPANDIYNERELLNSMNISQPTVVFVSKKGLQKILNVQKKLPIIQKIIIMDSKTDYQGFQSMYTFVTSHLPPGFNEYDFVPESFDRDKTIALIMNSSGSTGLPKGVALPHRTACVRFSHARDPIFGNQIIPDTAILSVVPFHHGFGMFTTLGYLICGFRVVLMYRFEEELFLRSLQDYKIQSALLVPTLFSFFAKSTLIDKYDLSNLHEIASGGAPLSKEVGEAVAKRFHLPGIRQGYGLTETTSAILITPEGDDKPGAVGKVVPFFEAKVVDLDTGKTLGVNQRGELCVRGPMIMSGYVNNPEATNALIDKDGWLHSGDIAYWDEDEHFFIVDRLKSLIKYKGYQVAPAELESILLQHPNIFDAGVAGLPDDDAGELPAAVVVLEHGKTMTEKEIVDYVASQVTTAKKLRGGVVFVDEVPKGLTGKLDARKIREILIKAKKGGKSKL
Sequence of Fibroblast growth factor 2 (Homo sapiens) (P09038 whole entry, looked up): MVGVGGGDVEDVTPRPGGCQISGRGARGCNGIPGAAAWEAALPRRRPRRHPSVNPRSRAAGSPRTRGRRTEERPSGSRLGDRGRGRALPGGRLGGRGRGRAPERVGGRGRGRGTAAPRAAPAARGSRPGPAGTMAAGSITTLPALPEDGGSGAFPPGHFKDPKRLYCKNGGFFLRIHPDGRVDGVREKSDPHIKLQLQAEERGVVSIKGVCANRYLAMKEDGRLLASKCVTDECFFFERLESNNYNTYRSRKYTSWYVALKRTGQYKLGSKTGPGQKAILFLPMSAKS
Sequence of Follistatin (Homo sapiens) (P19883 whole entry, looked up): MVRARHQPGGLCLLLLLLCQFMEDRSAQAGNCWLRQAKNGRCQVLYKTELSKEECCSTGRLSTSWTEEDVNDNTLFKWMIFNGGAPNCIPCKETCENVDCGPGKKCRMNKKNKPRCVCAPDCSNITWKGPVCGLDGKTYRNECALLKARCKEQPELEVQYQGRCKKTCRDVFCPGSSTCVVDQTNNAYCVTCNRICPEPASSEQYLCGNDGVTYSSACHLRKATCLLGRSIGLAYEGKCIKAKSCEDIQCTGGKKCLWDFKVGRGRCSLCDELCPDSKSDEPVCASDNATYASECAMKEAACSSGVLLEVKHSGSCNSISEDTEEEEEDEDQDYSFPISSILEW
Sequence of Focal adhesion kinase 1 (Homo sapiens) (Q05397 whole entry, looked up): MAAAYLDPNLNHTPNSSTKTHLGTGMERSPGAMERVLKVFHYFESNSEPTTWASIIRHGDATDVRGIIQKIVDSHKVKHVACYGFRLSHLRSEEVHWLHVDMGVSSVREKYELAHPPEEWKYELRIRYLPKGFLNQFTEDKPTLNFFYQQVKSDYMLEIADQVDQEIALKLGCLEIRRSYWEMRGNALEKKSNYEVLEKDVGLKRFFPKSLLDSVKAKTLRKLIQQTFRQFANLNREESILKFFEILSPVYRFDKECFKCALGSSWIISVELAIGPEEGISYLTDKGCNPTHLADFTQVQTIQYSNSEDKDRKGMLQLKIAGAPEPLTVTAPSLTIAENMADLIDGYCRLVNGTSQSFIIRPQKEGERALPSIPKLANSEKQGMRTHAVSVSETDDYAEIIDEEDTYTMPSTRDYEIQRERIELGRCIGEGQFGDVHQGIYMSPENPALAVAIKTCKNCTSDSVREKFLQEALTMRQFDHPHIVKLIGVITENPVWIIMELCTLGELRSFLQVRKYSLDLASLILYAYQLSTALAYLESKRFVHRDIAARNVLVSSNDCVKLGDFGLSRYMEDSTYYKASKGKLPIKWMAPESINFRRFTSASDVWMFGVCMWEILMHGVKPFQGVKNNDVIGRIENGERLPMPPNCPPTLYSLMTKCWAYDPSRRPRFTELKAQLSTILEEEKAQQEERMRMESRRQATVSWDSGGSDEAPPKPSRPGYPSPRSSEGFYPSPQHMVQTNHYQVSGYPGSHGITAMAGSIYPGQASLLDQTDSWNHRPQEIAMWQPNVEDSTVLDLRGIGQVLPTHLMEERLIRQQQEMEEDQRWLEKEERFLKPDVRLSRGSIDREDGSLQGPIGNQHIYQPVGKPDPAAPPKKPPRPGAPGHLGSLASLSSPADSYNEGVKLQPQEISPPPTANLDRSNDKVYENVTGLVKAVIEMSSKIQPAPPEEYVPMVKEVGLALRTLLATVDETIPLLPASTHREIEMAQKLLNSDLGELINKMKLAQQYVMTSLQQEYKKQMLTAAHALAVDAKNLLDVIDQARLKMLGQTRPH
Sequence of Streptavidin (Streptomyces avidinii) (P22629 whole entry, looked up): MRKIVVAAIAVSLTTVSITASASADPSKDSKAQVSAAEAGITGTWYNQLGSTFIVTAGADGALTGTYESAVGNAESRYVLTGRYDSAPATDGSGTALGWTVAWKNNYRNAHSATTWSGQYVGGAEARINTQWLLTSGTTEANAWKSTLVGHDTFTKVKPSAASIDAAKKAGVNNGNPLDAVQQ

`COCCOC(=O)N1C(=O)[C@@]2(c3cc(C#CCCO)ccc31)[C@H](C(=O)N1CCc3cc(OC)c(OC)cc3C1)[C@H]1C(=O)O[C@H](c3ccccc3)[C@H](c3ccccc3)N1[C@@H]2c1ccccc1OCCO`: the composite z-score is 0.362 in assay [1]; 1.19 in assay [2]; 0.496 in [3]; 0.87 in [4]; 1.41 in assay [5]; 1.3 in [6]. Also, the composite z-score is 1.3 in the assay on Lefty1; 0.603 in assay [8]; 0.75 in assay [10]; 0.587 in assay [15]; 0.425 in assay [16]; 0.258 with Torsin-1A (Homo sapiens) [17]. In addition, the composite z-score in the assay with Torsin-1A (Homo sapiens) [18] is 0.904; in assay [19], 1.69. The z-score was -0.976 in assay [7]; 0.151 (inactive) in assay [9]; -1.84 (inactive) in [11]; -0.652 (inactive) in assay [12]; -0.89 (inactive) in assay [13]; -0.251 (inactive) in assay [14].

`O=C1OCCC/C=C\[C@H]2OC34C=CCN(Cc5ccccc5)C(=O)[C@H]3N(CCCCCO)C(=O)[C@@H]4C12` (stereo not given in full): the composite z-score in assay [1] is -0.862; in assay [2] it was -1.2; in [3], -0.603; in assay [4] it was -1.62; in assay [5] it was -1.07; in [6], -0.883. Besides, the composite z-score was -0.696 in the assay with Lefty1; -1.09 in assay [8]; -0.238 in [10]; -1.26 in [15]; -0.186 in assay [16]; -0.234 in the assay with Torsin-1A (Homo sapiens) [17]. Besides, the composite z-score was -1.75 in the assay with Torsin-1A (Homo sapiens) [18] and 0.168 in assay [19]. Further, the z-score in assay [7] is 0.537; in assay [9] it was -0.984 (inactive); in assay [11] it was 0.255 (inactive); in [12] it was 1.2 (inactive); in assay [13], 0.732 (inactive); in assay [14] it was 0.327 (inactive).

As to `C=CCOC(=O)[C@H]1[C@@H]2C(=O)O[C@@H](c3ccccc3)[C@@H](c3ccccc3)N2[C@@H](c2ccc(OCCOC(=O)[C@@H]3C[C@@H]4C(=O)N[C@@H](Cc5ccccc5)C(=O)N4[C@@H]3c3ccc(O)cc3)cc2)[C@]12C(=O)Nc1ccccc12`, the composite z-score in assay [1] is 1.78; in [2] it was 1.19; in assay [3], 1.53; in assay [4], 0.911; in assay [5], 1.32; in assay [6] it was 1.33. Moreover, the composite z-score is 0.948 in the assay with Lefty1; 1.2 in assay [8]; 0.5 in assay [10]; 0.537 in [15]; -0.0762 in assay [16]; 0.83 with Torsin-1A (Homo sapiens) [17]. Also, the composite z-score in the assay with Torsin-1A (Homo sapiens) [18] worked out at 0.8; in [19], 1.03. The z-score in assay [7] was -1.15; in assay [9], -0.497 (inactive); in assay [11], 0.247 (inactive); in assay [12], -0.661 (inactive); in [13], 0.679 (inactive); in assay [14], -0.158 (inactive).

With `COC(=O)[C@@]1(Cc2ccc(OC)cc2)[C@H]2c3cc(C(=O)N4CCCC4)n(CCc4ccc(OC)c(Br)c4)c3C[C@H]2CN1C(=O)c1ccccc1`, the composite z-score in [1] is 1.66; in assay [2], 1.16; in [3], 0.946; in [4], 0.406; in [5], -0.533; in [6], -0.381. For the same molecule, the composite z-score with Lefty1 is -1.13; in assay [8], 0.345; in assay [10], -0.0726; in [15] it was 0.0687; in [16], 0.195; with Torsin-1A (Homo sapiens) [17] it was 0.373. In addition, the composite z-score is 0.57 with Torsin-1A (Homo sapiens) [18] and -0.908 in assay [19]. Further, the z-score in assay [7] is 0.914; in assay [9], 0.626 (inactive); in [11] it was -0.0564 (inactive); in assay [12], 0.24 (inactive); in assay [13], 0.387 (inactive); in assay [14] it was 0.132 (inactive).
